Measurements published in paper PMC7862700, “An all-to-all approach to the identification of sequence-specific readers for epigenetic DNA modifications on cytosine”.

Assays:
Test in all cases: DAPPL (digital affinity profiling via proximity ligation, sequencing); 10 mM Tris-HCl pH 7.5, 50 mM NaCl, 1 mM DTT, 4% glycerol, room temperature, 30 min; GST-TFs on glutathione beads, 16-mer random dsDNA library, 0.1% formaldehyde crosslink after washing; high values mean tight binding
FLI1 = biological target: T1, FLI1 (Homo sapiens, UniProt Q01543 1-452); conditions: protein: recombinant; tags: N-terminal GST; dsDNA, one strand shown
T1 sequence: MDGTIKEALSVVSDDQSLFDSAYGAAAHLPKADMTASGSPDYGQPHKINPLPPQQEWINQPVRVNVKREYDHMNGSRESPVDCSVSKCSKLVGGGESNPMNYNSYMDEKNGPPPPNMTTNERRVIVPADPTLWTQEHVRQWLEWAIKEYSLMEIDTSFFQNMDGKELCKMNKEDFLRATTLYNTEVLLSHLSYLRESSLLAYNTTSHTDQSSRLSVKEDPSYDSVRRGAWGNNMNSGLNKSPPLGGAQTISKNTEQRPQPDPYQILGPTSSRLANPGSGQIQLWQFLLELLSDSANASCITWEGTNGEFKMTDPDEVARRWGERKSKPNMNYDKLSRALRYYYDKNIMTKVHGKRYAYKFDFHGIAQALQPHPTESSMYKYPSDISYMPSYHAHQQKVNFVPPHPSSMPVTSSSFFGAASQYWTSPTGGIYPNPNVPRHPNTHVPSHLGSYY
Procedure, shortened: (§1)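 Each value of binding signal is a hexamer's read frequency for a factor divided by the same hexamer's frequency in the tag-only sample. Barcoded, bead-captured GST fusions of human transcription factors made in yeast were pooled with that sample and incubated with 200 nmole of a random double-stranded 16-mer DNA library in Tris/NaCl/DTT/glycerol buffer at room temperature for 30 min. Washing, 0.1% formaldehyde crosslinking, proximity ligation, PCR and Illumina NextSeq500 sequencing followed.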

ELK1 = biological target: T2, ELK1 (Homo sapiens, UniProt P19419 1-428); conditions: protein: recombinant; tags: N-terminal GST; dsDNA, one strand shown
T2 sequence: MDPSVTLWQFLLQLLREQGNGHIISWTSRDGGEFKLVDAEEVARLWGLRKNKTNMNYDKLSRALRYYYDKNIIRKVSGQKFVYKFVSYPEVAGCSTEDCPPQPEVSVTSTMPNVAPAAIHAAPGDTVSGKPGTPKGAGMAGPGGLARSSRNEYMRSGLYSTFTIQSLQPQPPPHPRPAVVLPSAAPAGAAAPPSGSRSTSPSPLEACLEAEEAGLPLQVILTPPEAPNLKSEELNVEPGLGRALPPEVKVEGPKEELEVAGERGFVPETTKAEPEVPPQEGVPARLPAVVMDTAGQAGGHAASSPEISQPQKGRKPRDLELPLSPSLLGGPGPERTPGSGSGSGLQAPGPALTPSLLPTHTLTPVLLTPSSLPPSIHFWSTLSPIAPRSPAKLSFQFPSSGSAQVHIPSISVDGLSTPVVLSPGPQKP
Procedure, shortened: as §1

GABPA = biological target: T3, GABPA (Homo sapiens, UniProt Q06546 1-454); conditions: protein: recombinant; tags: N-terminal GST; dsDNA, one strand shown
T3 sequence: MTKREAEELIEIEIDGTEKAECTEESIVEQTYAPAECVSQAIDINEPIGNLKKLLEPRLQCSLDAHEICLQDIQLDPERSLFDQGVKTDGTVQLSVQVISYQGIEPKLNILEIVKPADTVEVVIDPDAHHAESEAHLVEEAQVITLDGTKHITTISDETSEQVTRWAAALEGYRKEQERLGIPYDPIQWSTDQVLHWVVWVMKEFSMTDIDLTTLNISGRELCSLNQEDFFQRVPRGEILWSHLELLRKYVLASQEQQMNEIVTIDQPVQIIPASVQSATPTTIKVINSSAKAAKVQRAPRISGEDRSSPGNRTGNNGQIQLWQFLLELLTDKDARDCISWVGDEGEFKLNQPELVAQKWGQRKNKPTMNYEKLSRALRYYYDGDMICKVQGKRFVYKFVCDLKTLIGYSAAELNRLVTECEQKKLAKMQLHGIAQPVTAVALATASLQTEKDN
Procedure, shortened: as §1

ERG = biological target: T4, ERG (Homo sapiens, UniProt P11308 1-479); conditions: protein: recombinant; tags: N-terminal GST; dsDNA, one strand shown
T4 sequence: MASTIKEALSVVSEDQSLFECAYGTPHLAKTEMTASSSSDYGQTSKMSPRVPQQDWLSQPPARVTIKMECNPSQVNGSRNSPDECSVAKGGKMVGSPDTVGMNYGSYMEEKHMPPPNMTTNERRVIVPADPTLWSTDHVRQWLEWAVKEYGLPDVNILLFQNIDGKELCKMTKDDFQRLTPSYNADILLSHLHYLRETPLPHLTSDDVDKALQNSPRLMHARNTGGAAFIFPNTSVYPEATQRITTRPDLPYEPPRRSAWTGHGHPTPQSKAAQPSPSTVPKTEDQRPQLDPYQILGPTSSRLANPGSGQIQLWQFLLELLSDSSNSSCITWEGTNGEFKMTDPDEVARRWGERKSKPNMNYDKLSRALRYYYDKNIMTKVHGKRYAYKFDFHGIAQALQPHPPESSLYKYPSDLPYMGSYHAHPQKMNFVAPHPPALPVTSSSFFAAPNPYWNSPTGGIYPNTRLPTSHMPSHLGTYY
Procedure, shortened: as §1

ELF1 = ELF1 (Homo sapiens, UniProt P32519 1-619); conditions: protein: recombinant; tags: N-terminal GST; dsDNA, one strand shown
Sequence of ELF1 (P32519 whole entry): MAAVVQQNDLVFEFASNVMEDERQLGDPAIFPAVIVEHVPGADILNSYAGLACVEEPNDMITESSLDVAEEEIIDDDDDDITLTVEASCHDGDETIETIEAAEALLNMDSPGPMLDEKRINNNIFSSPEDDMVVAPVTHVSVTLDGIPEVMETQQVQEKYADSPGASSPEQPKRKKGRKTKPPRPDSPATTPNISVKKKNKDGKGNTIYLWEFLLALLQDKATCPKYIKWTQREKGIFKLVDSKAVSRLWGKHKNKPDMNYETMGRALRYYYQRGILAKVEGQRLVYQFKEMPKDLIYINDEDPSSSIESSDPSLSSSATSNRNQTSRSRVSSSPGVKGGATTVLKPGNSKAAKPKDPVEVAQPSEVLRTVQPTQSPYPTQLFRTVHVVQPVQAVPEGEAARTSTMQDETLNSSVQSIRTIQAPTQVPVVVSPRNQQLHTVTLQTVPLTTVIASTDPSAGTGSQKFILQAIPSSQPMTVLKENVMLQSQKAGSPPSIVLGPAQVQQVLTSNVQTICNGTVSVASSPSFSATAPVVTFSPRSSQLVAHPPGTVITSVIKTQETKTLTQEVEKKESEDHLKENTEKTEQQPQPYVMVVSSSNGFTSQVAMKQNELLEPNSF
Procedure, shortened: as §1

EHF = biological target: T5, EHF (Homo sapiens, UniProt Q9NZC4 1-300); conditions: protein: recombinant; tags: N-terminal GST; dsDNA, one strand shown
T5 sequence: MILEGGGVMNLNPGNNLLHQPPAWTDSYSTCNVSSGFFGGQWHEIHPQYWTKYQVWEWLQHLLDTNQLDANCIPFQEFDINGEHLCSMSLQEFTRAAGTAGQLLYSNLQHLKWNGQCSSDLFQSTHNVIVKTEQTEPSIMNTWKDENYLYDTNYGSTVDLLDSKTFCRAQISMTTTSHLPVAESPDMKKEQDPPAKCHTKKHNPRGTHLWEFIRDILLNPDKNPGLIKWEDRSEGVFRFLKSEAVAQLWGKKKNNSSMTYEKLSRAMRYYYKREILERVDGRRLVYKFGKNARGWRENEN
Procedure, shortened: as §1

SPI1 = SPI1 (Homo sapiens, UniProt P17947 1-270); conditions: protein: recombinant; tags: N-terminal GST; dsDNA, one strand shown
Procedure, shortened: as §1

SPIB = SPIB (Homo sapiens, UniProt Q01892 1-262); conditions: protein: recombinant; tags: N-terminal GST; dsDNA, one strand shown
Sequence of SPIB (Q01892 whole entry): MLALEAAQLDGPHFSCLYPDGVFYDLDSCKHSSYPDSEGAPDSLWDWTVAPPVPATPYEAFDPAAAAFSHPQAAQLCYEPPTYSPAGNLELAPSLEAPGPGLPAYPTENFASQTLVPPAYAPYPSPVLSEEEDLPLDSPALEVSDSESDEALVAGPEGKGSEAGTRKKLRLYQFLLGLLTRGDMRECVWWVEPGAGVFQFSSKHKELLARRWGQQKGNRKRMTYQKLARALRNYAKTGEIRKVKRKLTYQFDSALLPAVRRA
Procedure, shortened: as §1

ELK3 = biological target: T6, ELK3 (Homo sapiens, UniProt P41970 1-407); conditions: protein: recombinant; tags: N-terminal GST; dsDNA, one strand shown
T6 sequence: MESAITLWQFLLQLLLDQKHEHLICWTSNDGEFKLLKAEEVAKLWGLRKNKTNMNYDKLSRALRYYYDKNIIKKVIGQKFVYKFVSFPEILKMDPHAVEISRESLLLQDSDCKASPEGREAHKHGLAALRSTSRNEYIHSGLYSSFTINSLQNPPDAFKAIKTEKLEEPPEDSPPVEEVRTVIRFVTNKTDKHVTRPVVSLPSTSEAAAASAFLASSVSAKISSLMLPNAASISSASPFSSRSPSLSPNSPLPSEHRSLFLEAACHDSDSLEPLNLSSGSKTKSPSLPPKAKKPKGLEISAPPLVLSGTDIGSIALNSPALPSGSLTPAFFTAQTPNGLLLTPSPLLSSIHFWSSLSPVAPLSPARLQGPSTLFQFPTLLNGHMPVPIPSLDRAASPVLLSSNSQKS
Procedure, shortened: as §1

FEV = biological target: T7, FEV (Homo sapiens, UniProt Q99581 1-238); conditions: protein: recombinant; tags: N-terminal GST; dsDNA, one strand shown
T7 sequence: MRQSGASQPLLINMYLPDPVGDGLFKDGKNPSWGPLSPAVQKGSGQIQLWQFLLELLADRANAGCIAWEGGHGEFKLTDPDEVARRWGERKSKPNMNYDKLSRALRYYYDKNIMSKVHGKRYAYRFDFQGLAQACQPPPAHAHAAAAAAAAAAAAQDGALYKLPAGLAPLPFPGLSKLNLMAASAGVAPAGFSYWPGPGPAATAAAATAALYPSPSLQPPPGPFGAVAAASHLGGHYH
Procedure, shortened: as §1

ETV5 = ETV5 (Homo sapiens, UniProt P41161 1-510); conditions: protein: recombinant; tags: N-terminal GST; dsDNA, one strand shown
Sequence of ETV5 (P41161 whole entry): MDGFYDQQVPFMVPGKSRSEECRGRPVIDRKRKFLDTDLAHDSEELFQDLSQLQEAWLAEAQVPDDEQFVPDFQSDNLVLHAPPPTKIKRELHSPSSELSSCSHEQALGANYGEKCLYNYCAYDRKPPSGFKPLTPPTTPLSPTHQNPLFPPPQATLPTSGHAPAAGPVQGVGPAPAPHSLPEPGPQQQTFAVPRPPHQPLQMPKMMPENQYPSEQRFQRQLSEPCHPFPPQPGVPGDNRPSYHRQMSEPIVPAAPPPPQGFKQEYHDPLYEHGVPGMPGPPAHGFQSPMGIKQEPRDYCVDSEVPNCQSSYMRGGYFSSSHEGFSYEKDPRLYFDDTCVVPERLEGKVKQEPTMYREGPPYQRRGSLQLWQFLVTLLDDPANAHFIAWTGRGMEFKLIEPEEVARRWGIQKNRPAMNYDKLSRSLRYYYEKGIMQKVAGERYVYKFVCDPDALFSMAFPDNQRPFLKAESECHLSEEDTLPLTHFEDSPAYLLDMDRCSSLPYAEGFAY
Procedure, shortened: as §1

HSF1 = HSF1 (Homo sapiens, UniProt Q00613 1-529); conditions: protein: recombinant; tags: N-terminal GST; chain copies: 3; dsDNA, one strand shown
Sequence of HSF1 (Q00613 whole entry): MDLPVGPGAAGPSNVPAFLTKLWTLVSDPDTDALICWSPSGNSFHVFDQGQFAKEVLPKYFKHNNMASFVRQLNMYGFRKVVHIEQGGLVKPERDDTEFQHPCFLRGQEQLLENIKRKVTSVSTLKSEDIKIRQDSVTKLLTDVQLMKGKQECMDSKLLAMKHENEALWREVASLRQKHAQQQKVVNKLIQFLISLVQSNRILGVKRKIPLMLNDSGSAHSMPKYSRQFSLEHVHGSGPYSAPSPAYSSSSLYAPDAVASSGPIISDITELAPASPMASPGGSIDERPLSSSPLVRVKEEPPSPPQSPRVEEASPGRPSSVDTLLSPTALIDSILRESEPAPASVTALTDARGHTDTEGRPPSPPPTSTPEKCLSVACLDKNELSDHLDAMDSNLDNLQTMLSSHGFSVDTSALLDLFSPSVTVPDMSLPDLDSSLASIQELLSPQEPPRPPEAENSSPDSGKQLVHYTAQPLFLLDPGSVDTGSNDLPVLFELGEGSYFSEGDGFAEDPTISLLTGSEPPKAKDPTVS
Procedure, shortened: as §1

SPIC = biological target: T8, SPIC (Homo sapiens, UniProt Q8N5J4 1-248); conditions: protein: recombinant; tags: N-terminal GST; dsDNA, one strand shown
T8 sequence: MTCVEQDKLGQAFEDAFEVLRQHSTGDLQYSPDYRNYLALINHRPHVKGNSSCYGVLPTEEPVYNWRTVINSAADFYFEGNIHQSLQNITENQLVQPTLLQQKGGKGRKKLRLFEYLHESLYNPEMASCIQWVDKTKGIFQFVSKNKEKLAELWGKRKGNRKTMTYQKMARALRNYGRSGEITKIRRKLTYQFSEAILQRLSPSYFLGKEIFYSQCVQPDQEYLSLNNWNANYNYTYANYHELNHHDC
Procedure, shortened: as §1

ELF4 = ELF4 (Homo sapiens, UniProt Q99607 1-663); conditions: protein: recombinant; tags: N-terminal GST; dsDNA, one strand shown
Sequence of ELF4 (Q99607 whole entry): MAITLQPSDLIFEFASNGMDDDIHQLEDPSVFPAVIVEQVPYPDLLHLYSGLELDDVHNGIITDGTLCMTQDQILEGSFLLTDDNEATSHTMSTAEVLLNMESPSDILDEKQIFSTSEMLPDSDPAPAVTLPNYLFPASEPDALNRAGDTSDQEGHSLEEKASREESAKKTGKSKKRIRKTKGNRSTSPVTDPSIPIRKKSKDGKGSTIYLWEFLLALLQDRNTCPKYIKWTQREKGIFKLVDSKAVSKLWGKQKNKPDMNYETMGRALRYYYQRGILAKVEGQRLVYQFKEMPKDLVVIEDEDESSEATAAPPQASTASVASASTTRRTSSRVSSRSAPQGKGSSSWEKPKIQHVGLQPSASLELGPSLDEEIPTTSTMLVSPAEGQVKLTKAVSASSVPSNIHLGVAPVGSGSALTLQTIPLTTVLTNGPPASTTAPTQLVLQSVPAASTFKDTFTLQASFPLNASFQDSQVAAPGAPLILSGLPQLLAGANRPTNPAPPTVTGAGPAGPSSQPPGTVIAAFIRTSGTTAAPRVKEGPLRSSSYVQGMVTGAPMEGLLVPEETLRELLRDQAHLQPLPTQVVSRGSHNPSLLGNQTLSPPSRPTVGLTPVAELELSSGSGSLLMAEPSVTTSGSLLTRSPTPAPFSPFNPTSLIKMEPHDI
Procedure, shortened: as §1

ELK4 = biological target: T9, ELK4 (Homo sapiens, UniProt P28324-2 1-405); conditions: protein: recombinant; tags: N-terminal GST; dsDNA, one strand shown
T9 sequence: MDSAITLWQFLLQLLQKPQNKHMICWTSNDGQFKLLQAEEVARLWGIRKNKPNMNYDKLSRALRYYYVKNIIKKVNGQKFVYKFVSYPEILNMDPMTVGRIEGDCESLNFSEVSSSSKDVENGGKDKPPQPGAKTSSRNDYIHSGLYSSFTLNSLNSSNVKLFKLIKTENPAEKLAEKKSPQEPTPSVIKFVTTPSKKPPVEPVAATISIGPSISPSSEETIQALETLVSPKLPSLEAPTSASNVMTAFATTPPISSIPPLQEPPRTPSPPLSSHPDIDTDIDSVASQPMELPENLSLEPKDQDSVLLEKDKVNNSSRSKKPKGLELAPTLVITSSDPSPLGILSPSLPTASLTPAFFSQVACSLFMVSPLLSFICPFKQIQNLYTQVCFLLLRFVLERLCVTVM
Procedure, shortened: as §1

ETV2 = biological target: T10, ETV2 (Homo sapiens, UniProt O00321 1-342); conditions: protein: recombinant; tags: N-terminal GST; dsDNA, one strand shown
T10 sequence: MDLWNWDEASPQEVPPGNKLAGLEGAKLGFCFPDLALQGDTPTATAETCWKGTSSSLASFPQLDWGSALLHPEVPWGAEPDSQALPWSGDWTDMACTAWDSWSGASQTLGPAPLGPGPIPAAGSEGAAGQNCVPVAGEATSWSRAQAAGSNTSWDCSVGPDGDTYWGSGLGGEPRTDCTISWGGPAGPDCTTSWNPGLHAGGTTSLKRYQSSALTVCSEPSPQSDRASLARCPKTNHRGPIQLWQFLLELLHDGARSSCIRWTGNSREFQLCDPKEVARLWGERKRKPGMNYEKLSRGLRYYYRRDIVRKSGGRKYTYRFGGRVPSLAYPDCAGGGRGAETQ
Procedure, shortened: as §1

ELF3 = biological target: T11, ELF3 (Homo sapiens, UniProt P78545 1-371); conditions: protein: recombinant; tags: N-terminal GST; dsDNA, one strand shown
T11 sequence: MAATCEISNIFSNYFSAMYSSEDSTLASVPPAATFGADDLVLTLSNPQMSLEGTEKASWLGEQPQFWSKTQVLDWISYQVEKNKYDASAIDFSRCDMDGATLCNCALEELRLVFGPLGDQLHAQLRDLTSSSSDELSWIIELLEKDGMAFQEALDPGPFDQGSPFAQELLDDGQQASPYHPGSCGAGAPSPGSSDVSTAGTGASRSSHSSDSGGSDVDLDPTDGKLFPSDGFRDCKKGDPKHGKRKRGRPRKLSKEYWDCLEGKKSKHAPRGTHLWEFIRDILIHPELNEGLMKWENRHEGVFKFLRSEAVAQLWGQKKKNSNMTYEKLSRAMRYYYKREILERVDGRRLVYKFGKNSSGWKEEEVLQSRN
Procedure, shortened: as §1

ETV1 = ETV1 (Homo sapiens, UniProt P50549 1-477); conditions: protein: recombinant; tags: N-terminal GST; dsDNA, one strand shown
Sequence of ETV1 (P50549 whole entry): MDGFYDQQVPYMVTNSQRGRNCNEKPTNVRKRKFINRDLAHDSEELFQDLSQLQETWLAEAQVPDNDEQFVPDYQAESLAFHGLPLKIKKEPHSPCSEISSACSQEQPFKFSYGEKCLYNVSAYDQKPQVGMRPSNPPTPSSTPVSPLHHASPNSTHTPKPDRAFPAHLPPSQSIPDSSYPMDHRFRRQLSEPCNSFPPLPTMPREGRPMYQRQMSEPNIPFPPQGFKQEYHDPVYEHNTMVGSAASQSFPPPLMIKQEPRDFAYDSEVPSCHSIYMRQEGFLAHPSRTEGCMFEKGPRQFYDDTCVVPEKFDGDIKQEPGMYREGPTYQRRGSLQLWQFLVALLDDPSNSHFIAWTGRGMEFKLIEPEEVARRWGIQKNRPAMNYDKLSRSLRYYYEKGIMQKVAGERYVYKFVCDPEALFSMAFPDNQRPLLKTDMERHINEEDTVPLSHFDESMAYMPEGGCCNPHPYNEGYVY
Procedure, shortened: as §1

CGATAC
binding signal (FLI1): 1.19 fold enrichment (6-mer frequency, TF over GST control) | binding signal (ELK1): 1.19 fold enrichment (6-mer frequency, TF over GST control) | binding signal (GABPA): 1.27 fold enrichment (6-mer frequency, TF over GST control) | binding signal (ERG): 1.18 fold enrichment (6-mer frequency, TF over GST control) | binding signal (ELF1): 1.19 fold enrichment (6-mer frequency, TF over GST control) | binding signal (EHF): 1.2 fold enrichment (6-mer frequency, TF over GST control) | binding signal (SPI1): 1.15 fold enrichment (6-mer frequency, TF over GST control) | binding signal (SPIB): 1.06 fold enrichment (6-mer frequency, TF over GST control) | binding signal (ELK3): 1.14 fold enrichment (6-mer frequency, TF over GST control) | binding signal (FEV): 1.14 fold enrichment (6-mer frequency, TF over GST control) | binding signal (ETV5): 1.13 fold enrichment (6-mer frequency, TF over GST control) | binding signal (HSF1): 1.01 fold enrichment (6-mer frequency, TF over GST control) | binding signal (SPIC): 1.34 fold enrichment (6-mer frequency, TF over GST control) | binding signal (ELF4): 1.25 fold enrichment (6-mer frequency, TF over GST control) | binding signal (ELK4): 1.15 fold enrichment (6-mer frequency, TF over GST control) | binding signal (ETV2): 1.18 fold enrichment (6-mer frequency, TF over GST control) | binding signal (ELF3): 1.14 fold enrichment (6-mer frequency, TF over GST control) | binding signal (ETV1): 1.13 fold enrichment (6-mer frequency, TF over GST control)
